Measured values from PubChem BioAssay (NCI).
The panel holds about 79,000 compounds, 15% with a hit somewhere; the sample as a whole holds those more often. Cut-off read from the data, not from the text of the source: active = growth inhibition above about 70%; inactive = the rest.

What was measured:
[1] = NCI Yeast Anticancer Drug Screen. Data for the rad50 strain (AID 155);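 note: 0% = growth of vehicle-only cultures of the same strain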; details: S. cerevisiae rad50 strain growth inhibition; at 50.0 µM; active compounds read high
Summary of the method: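 Relative growth inhibition (compound vs vehicle) was measured in yeast with a defined repair-gene alteration.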

[2] = NCI Yeast Anticancer Drug Screen. Data for the mec2-1 strain (AID 157); details: S. cerevisiae mec2-1 strain, at 50.0 µM, active compounds read high
Summary of the method: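 Strain: mec2-1 (DNA repair/cell cycle alteration). Compound exposure, then growth measured; inhibition expressed relative to vehicle.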

[3] = NCI Yeast Anticancer Drug Screen. Data for the sgs1 mgt1 strain (AID 161);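 note: 0% = growth of cultures given vehicle only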; details: S. cerevisiae sgs1 mgt1 strain, at 50.0 µM, active compounds read high
Summary of the method: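 Genetically altered yeast, compound exposure, growth inhibition relative to vehicle.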

[4] = NCI Yeast Anticancer Drug Screen. Data for the cln2 rad14 strain (AID 165);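 note: 0% = growth equal to vehicle treated cultures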; details: S. cerevisiae cln2 rad14 strain, at 50.0 µM, active compounds read high
Summary of the method: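 Compounds are applied to the cln2 rad14 yeast strain, and growth is then compared with that of vehicle-treated cultures to give inhibition.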

[5] = NCI Yeast Anticancer Drug Screen. Data for the bub3 strain (AID 167); details: S. cerevisiae bub3 mutant strain, at 50.0 µM, active compounds read high
Summary of the method: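 Screening used yeast with an engineered genetic alteration affecting cell cycle control. Compound-exposed cultures were compared with vehicle cultures, and reduced growth was taken as inhibition.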

[6] = NCI Yeast Anticancer Drug Screen. Data for the mlh1 rad18 strain (AID 175); details: S. cerevisiae mlh1 rad18 strain growth inhibition; at 50.0 µM; active compounds read high
Summary of the method: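 Read-out is yeast growth inhibition, calculated against vehicle-only controls. The compound was applied to a strain engineered with DNA damage repair alterations.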

Measured: growth inhibition

CNC1(C(=O)O)CCCCC1
inactive: [1] -0.35% | [2] -4.65% | [3] -2% | [4] 4.6% | [5] 4.85%

COC(=O)c1ccccc1NC(=O)Nc1cccc(Cl)c1C
inactive: [1] 13.8% | [2] -2.25% | [3] 25.2% | [4] 12% | [5] 17.6%

CSc1ncc(C#N)c2nc(-c3ccccc3)nn12
inactive: [1] 5.6% | [2] 13.9% | [3] 3.35% | [4] 8.1% | [5] 12.1%

NS(=O)(=O)c1ccccc1
inactive: [1] 25.2% | [2] 18.9% | [3] 7.95% | [4] -28.4% | [5] 12.4%

COc1ccc(/C(Cl)=C/c2cc(OC)ccc2OC)cc1
inactive: [1] -5.1% | [2] -10.7% | [3] -26.9% | [4] -0.25% | [5] -30.2%

Nc1nc(N)c(N=Nc2ccc(S(=O)(=O)O)cc2)c(N)n1
inactive: [1] -5.35% | [2] -5.3% | [3] 4.25% | [4] -21.1% | [5] 2%

Nc1ccc([N+](=O)[O-])c(F)c1
inactive: [1] -6.05% | [2] -6.8% | [3] -3.25% | [4] -11.8% | [5] 10.1%

Cc1ccc(CNC(=O)NC(C)(C)C)cc1
inactive: [1] -3.05% | [2] -8.45% | [3] -2.65% | [4] -50.2% | [5] 1.85% | [6] 0.1%

NC(=S)c1ccncc1
inactive: [1] 6.5% | [2] 8.15% | [3] 13% | [4] 12.7% | [5] 5%

O=C(O)C1CCCCC1O (stereo not drawn)
inactive: [1] -11.6% | [2] 21.1% | [3] -5.25% | [4] 23.3% | [5] 21.4%

CSCC[C@H]1C(=O)N=C(N)N1C(=O)OCc1ccccc1
inactive: [1] -5.7% | [2] 3.85% | [3] 3.6% | [4] -9.6% | [5] -2.75%

CCN(CC)CCC1CC/C(=C\c2ccc(OC)cc2)C1=O (stereo not drawn)
inactive: [1] 18.3% | [2] -4.35% | [3] 27.9% | [4] 21.1% | [5] -2.45%

CC(=O)c1cc2cc(Br)ccc2oc1=O
inactive: [1] 13.5% | [2] 18% | [3] 16.2% | [4] 24.9% | [5] 14.4%

CN(C1CCCCC1)S(=O)(=O)c1ccc(N)cc1
inactive: [1] 7.65% | [2] -3.35% | [3] 12% | [4] 11.4% | [5] 5.25%

COc1cccc(N)c1
inactive: [1] 4.6% | [2] -11.8% | [3] -6.65% | [4] -2.75% | [5] -4.95%

Cc1c(Cl)cccc1NC(=O)C(=O)C(C(=O)c1ccccc1-c1ccccc1)C1OC(=O)c2ccccc21 (stereo not drawn)
inactive: [1] -31.9% | [2] -44.5% | [3] -14.3% | [4] -41.8% | [5] 11.9%

Cc1cc(C(C)(C)C)cc(C)c1[N+](=O)[O-]
inactive: [1] 18.7% | [2] -7.55% | [3] -17.9% | [4] 8.2% | [5] -7.1%

NC(Cc1ccccc1)C(=O)CCl (stereo not drawn)
inactive: [1] 31.6% | [2] 29.8% | [3] 40.8% | [4] 18.4% | [5] 36.2%

Cc1ccc(NC(=O)Oc2ccc(F)cc2)cc1NC(=O)Oc1ccc(F)cc1
inactive: [1] 25.9% | [2] 13.3% | [3] 15.3% | [4] 15.2% | [5] -4.95%

OC1[C@H](O)CN(OCc2ccccc2)C[C@@H]1O (stereo partly drawn)
inactive: [1] -13.9% | [2] -2.4% | [3] -15.1% | [4] -20.4% | [5] 7.85%

CCCNC(=O)N1C(=O)c2ccccc2S1(=O)=O
inactive: [1] -26.8% | [2] -7.2% | [3] 7.85% | [4] -26.1% | [5] -14.1%

C=C(C)CN(CC(=C)C)C(C)=O
inactive: [1] 5.7% | [2] -17.7% | [3] -15.4% | [4] -6.15% | [5] -16.3%

CCCCCCCCCCCCCCCC/C(C(=O)OC)=C(/O)C(=O)OCC
inactive: [1] -4.7% | [2] -12.1% | [3] -3.65% | [4] -67% | [5] -1.2%

CC1(C#N)C(C#N)(C#N)C1(C#N)C#N
inactive: [1] -0.05% | [2] -3.35% | [3] -10.8% | [4] -13.2% | [5] -30.1%

CC(=O)OCC1C(OC(C)=O)C(OC(C)=O)C(n2cnc3c(N)ncnc32)N1C(C)=O (stereo not drawn)
inactive: [1] 17.1% | [2] 3.75% | [3] 16.3% | [4] 11.4% | [5] 1.5%

CCN(CC)c1ccc(N=C2C=C(C(=O)Nc3ccc(S(C)(=O)=O)cc3)C(=O)c3ccccc32)c(C)c1
inactive: [1] -15.8% | [2] -29.5% | [3] 2.55% | [4] 6.6% | [5] -4.2% | [6] -17.2%

OCC(O)C(O)C(O)c1nn(-c2ccccc2)c2nc3ccc(Cl)cc3nc12 (stereo not drawn)
inactive: [1] -0.8% | [2] 9% | [3] 6.05% | [4] -3.8% | [5] 9.25%

O=C(NC[N+]12CCO[B-]1(c1ccccc1)OCC2)c1ccccc1O (stereo not drawn)
inactive: [1] 25.9% | [2] -8.4% | [3] 4.7% | [4] 13.3% | [5] -0.75%

Nc1ccc(C(=O)N/N=C/C=C/c2ccccc2)cc1
inactive: [1] 0.6% | [2] 56.1% | [3] 16.6% | [4] -5.8%

COC(=O)C(=O)C(C(=O)C=C(C)C)c1nc2n(c1O)C(=N)N=N2 (stereo not drawn)
inactive: [1] 13.2% | [2] 20.9% | [3] 14.3% | [4] -1.75% | [5] 13.1%

CCc1cc2ccccc2oc1=O
inactive: [1] -1.1% | [2] 3.65% | [3] 0.1% | [4] -18.1% | [5] 1.55%

Cc1cccc(CP(Cc2cccc(C)c2)CC2(Cp3c4ccccc4c4ccccc43)COC2)c1
inactive: [1] 18% | [2] -0.8% | [3] 33.4% | [4] 26.9% | [5] 31.6%

COc1ccccc1P(=O)(CCP(=O)(c1ccccc1)c1ccccc1OC)c1ccccc1 (stereo not drawn)
inactive: [1] 2.15% | [2] 15.5% | [3] 13.3% | [4] 13.5% | [5] -1.75%

NC(CS(=O)Cc1ccccc1)C(=O)O (stereo not drawn)
inactive: [1] 0.8% | [2] -1.1% | [3] -0.3% | [4] -29.6% | [5] -2.8%

Cc1ccc([N+](=O)[O-])c(N)n1
inactive: [1] 3.25% | [2] -5.65% | [3] -2.45% | [4] 2.3% | [5] 3.8%

CCSC(SCC)C(Nc1ccc([N+](=O)[O-])cc1[N+](=O)[O-])C(OC(C)=O)C(OC(C)=O)C(COC(C)=O)OC(C)=O (stereo not drawn)
inactive: [1] 30.9% | [2] 9.65% | [3] 10.2% | [4] 14.8% | [5] -2.9%

CC1(C)CC(=O)C(CC2=C(N)CC(C)(C)CC2=O)=C(N)C1
inactive: [1] 1.8% | [2] 5.8% | [3] 9.9% | [4] -13.3% | [5] 10.6%

CCOC1(c2ccccc2)NC(=O)NC1(OCC)c1ccccc1 (stereo not drawn)
inactive: [1] 14.2% | [2] 5.75% | [3] 18% | [4] -20.1% | [5] 0.05%

CCOC(=O)c1[nH]c(C)c(/C(C)=N\NC(N)=O)c1C
inactive: [1] -20.2% | [2] -14.7% | [3] -7.4% | [4] -20.9% | [5] 8%

CCc1nc(N)nc(N)c1-c1ccc(Cl)c(NC(C)=O)c1
inactive: [1] 8.9% | [2] -3.6% | [3] -7.6% | [4] 10.1% | [5] 6.6%

Nc1nc2c(ncn2Cc2ccc(Cl)c(Cl)c2)c(=O)[nH]1
inactive: [1] -5.1% | [2] -7.4% | [3] -1.65% | [4] -10.1% | [5] -0.5% | [6] 2.55%

Cn1c(=O)c2c(n(C)c1=O)n(C)c(=O)n2C
inactive: [1] 18.3% | [2] 8.25% | [3] -18.9% | [4] 12.7% | [5] 1.85% | [6] 15.9%

CC(OCc1ccccc1)C(NC(=O)C1CSSCC(NC(=O)C(Cc2ccccc2)NC(=O)OCc2ccccc2)C(=O)NC(Cc2ccccc2)C(=O)NC(Cc2cn(C=O)c3ccccc23)C(=O)NC(CCCCNC(=O)OCc2ccccc2)C(=O)NC(C(C)OCc2ccccc2)C(=O)N1)C(N)=O (stereo not drawn)
inactive: [1] -10.7% | [2] 0.7% | [3] -4.75% | [4] 21.1% | [5] 23.8% | [6] -3%

COCc1cc(=O)c(OC)cn1CCO
inactive: [1] -40.5% | [2] -17.9% | [3] -25.9% | [4] -63.1% | [5] 0% | [6] -5.2%

N#CCC(=O)N1CCCC1
inactive: [1] -23.1% | [2] -32.3% | [3] -3.8% | [4] -8.6% | [5] -14.3% | [6] -26.2%

CCCC(=O)Oc1ccc(C(C)(C)C)cc1C
inactive: [1] -5.65% | [2] -19.1% | [3] 3.4% | [4] -19.3% | [5] -0.5% | [6] -8.6%

CC1=Nc2c(C#N)ncn2N=C(C)C1
inactive: [1] 31.9% | [2] 0.25% | [3] 17.5% | [4] 41.4% | [5] 28.8% | [6] -19.1%
